# This is a sample that favours compounds with a hit; in the whole collection about 0.75% have one here.
# TSHR antag: human thyrotropin receptor antagonism | TSHR-expressing cells, TSH-stimulated cAMP HTRF, 2 h; hits give low values | AID 504810 | 0.2% of 330,000 active | P16473 | activity change, negative = inhibition, % at 11.5 µM;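 active = activity change below a set negative limit, meaning inhibition stronger than a set level, cut at about -70% in these data; inconclusive = activity change between two set negative limits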; note: % is set by controls: 0 for no effect and ±100 for the full control effect
# Target sequence (P16473 whole entry, looked up): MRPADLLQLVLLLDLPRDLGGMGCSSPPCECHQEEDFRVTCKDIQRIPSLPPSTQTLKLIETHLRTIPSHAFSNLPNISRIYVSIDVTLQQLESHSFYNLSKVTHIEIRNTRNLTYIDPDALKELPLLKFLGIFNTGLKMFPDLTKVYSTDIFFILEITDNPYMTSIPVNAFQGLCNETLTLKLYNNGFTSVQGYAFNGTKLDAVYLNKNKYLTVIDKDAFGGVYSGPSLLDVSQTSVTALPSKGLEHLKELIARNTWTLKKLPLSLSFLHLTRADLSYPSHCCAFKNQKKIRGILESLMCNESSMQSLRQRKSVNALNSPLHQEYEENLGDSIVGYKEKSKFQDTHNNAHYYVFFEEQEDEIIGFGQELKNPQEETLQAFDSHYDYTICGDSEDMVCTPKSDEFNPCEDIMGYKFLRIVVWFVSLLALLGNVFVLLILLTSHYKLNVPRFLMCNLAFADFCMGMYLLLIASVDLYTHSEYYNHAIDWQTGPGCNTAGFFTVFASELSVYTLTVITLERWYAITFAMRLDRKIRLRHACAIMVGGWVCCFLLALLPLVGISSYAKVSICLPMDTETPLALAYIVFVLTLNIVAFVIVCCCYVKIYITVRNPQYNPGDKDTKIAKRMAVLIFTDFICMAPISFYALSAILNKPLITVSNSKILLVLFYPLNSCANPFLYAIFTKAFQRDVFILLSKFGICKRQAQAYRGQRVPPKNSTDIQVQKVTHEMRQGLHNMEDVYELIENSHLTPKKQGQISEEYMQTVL
#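 Cell-based HTRF cAMP assay; TSHR cells + compound, TSH EC80 (4nM final), 2 h, 37 deg C. Lysis with anti-cAMP cryptate and cAMP-d2, 30 min RT, read 665/620 nm.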
# TCR activator: activators of T cell receptors; primary human leukocytes, anti-CD3, IL-2 HTRF, 48 h; AID 504894; Potency, µM (doses to about 9.22 µM), for inactives: at the top dose activation of IL-2 secretion, actives largely listed as activators; 330,000 tested, under 10 active; note: % of control where 0% means no effect
#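 Compounds are tested in HTS on primary human leukocytes co-incubated with a-CD3 beads for 48 hr. IL-2 output is measured by time-resolved FRET.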
# PKM2 activator: increases activity of human pyruvate kinase M2. P14618. purified PKM2, Kinase-Glo ATP luminescence, activation; response scale: 0% is enzyme alone, no compound. Potency, µM (highest dose often 57.5 µM), without a hit: at the top dose activation, actives largely listed as activators. 0.34% of 260,000 active; note: potency is the fitted concentration of half-maximal effect; % is set by controls: 0 for no effect and ±100 for the full control effect; nearly all actives have a fitted effect of over 55% in size
#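 Kinase-Glo luminescence reports ATP generated from ADP (0.1 mM) and PEP (0.5 mM) by purified hPK-M2 after 1 h at room temperature, pH 7.2 imidazole buffer; intermediate enzyme activity allows detecting inhibitors and activators.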
# uPA surface inh: inhibitors of cell surface uPA generation; cell surface uPA generation assay, qHTS; AID 540303; Potency, µM (titrated, usually from 38.3 µM), inactives show at the highest dose activity change, negative = inhibition, most hits filed as inhibitors; 0.31% of 330,000 active; active = well fitted inhibition curve with a large enough effect; inconclusive = small, poorly fitted or top-dose-only effect; inactive = no such curve, though single readings can be large or run the other way; tested in mouse RAW 264.7 cells; note: potency is the fitted concentration of half-maximal effect; % is set by controls: 0 for no effect and ±100 for the full control effect; nearly all actives have a fitted effect of over 55% in size
# * hit, by the source's call; ? = inconclusive; nt = not tested or not shown; [ ] = another dose, or the depositor's remark. Unless noted, calls come from the whole dose curve; as a rule, active = well fitted curve in the direction sought with a large enough effect; inconclusive = small, poorly fitted or top-dose-only effect, or another doubt; inactive = no such curve, though single readings can be large; an effect the other way counts as inactive or inconclusive.
SMILES,TSHR antag,TCR activator,PKM2 activator,uPA surface inh
COC(=O)C1=C(c2ccc(-c3ccccc3)c(F)c2)C[C@@H]2CC[C@H]1N2C(=O)NCCc1ccccc1,-71*,-3%,nt,?
Cc1cc(-c2ccccc2)n(-c2cc(N/N=C/c3ccccc3O)ncn2)n1,5,-3%[46.1 µM],1%,10µM*
CC[C@@]1(c2ccccc2OC)ON(c2ccccc2C(F)(F)F)C1=O,11,2%,nt,?
CCN1CCN(c2cc(C)c3cc(NC(=O)c4ccc(OC)c(OC)c4)ccc3n2)CC1,5,2%,1%,7.9µM*
O=C(c1ccc2c(Cl)c3c(nc2c1)CCCC3)N1CCC(N2CCCCC2)CC1,3,-10%,-4%,10µM*
COC(=O)C1=C(c2ccc3ccccc3c2)C[C@@H]2CC[C@H]1N2C(=O)NCc1ccc(F)cc1,29,13%,nt,?
C/C(=N\NP(=S)(c1ccccc1)c1ccccc1)c1ccc(O)cc1O,-1,10%,1%,-2%
Cc1ccc(S(=O)(=O)Nc2ccccc2N(C)S(=O)(=O)c2ccc(C)cc2)cc1,-75*,4%,nt,?
CCC(CC)NCc1c[nH]c2ccccc12,17,-4%,3%,4.5µM*
CCOP(=S)(OCC)Oc1cc(C)oc(=O)c1,-70*,2%,7%,-9%
O=C(O)C1C2CCC(O2)C1C(=O)Nc1cccc(Br)c1 (stereo not drawn),-4,-2%,-1%,11µM*
Cc1cccc(-n2ncc3c(NCCCO)ncnc32)c1,-6,3%,-2%,1.8µM*
Cc1cc(C)n(-c2ccc(NN=C(C#N)C#N)cc2)n1,-29,1%,-7%,?
N#CC(C#N)=NNc1ccc(-n2ccc(C(F)(F)F)n2)cc1,-76*,-6%,6%,-16%
C/C1=C\[C@@H](C)C/C=C/[C@H]2[C@@H]3O[C@]3(C)[C@@H](C)[C@H]3[C@H](Cc4c[nH]c5ccccc45)NC(=O)[C@]32C(=O)/C=C/C(=O)[C@@H]1O,-24,6%,?,0.79µM*
CC(C)Oc1ccc(C(=O)Nc2ccc(Cl)c(S(=O)(=O)Nc3ccc(Cl)cc3)c2)cc1,-45,0%[46.1 µM],5%,?
Cc1cccc(CN2CCCC(C(=O)Nc3ccc(-c4cscn4)cc3)C2)c1 (stereo not drawn),-4,-7%,0%,?
COc1ccc(C(=O)N/N=C/c2ccc(N(C)c3ccccc3)cc2)cc1,nt,-4%,nt,?
Cc1ccc(-n2c(C)nc3ccccc3c2=O)c(C)c1,-72*,1%,-5%,-28%
Cc1ccc2[nH]c(C(=O)N/N=C/c3ccccc3O)c(C)c2c1,-2,0%,nt,3.5µM*
CCN(CC)Cc1c[nH]c2ccccc12,8,0%,-9%,0%
C=CC[C@@H](Cc1ccc(F)cc1)C(=O)OC[C@H]1CCCN1C(=O)[C@H](CC=C)CC(=O)N[C@H](CO)Cc1ccccc1,42,1%,nt,24%
O=C(c1ccc(S(=O)(=O)NCc2ccco2)cc1)N1CCN(Cc2ccccc2F)CC1,-12,1%,nt,?
Cn1c(=O)oc2cc(S(=O)(=O)Nc3ccccc3O)ccc21,54,-1%,14µM*,?
CCN(CC)C(=O)CC(c1ccc(N(C)C)cc1)c1c(OC)cc(OC)c2c(-c3ccccc3)cc(=O)oc12 (stereo not drawn),-3,-5%,-1%,?
SMILES,TSHR antag,TCR activator,PKM2 activator,uPA surface inh
CC1(NC(=O)CC(c2ccccc2)(c2ccccc2)c2ccccc2)CCN(CCCc2ccccc2)C1=O (stereo not drawn),12,-4%,nt,?
CCOC(=O)c1c(N2C(=O)C=CC2=O)sc(C)c1C,-32,nt,?,?
Cn1c(=O)oc2cc(S(=O)(=O)N3CCCc4ccccc43)ccc21,10,1%,15%,2.2µM*
CC(C)(C)c1cc([N+](=O)[O-])cc(C(C)(C)C)c1O,-30,-5%,2%,7.9µM*
COc1cc([C@@H]2c3cc4c(cc3[C@@H](OC)[C@H]3COC(=O)[C@H]23)OCO4)cc(OC)c1O,8,4%,32µM*,1.6µM*
Fc1ccc(C[n+]2c(-c3ccccc3)cc(-c3ccccc3)cc2-c2ccccc2)cc1,1,-2%,nt,8.9µM*
C[C@@H]1O[C@@H](O[C@H]2C[C@@H](O)[C@]3(CO)[C@@H]4C(CC[C@]3(O)C2)[C@@]2(O)CC[C@H]([C@@H]3COC(=O)C3)[C@@]2(C)C[C@H]4O)[C@H](O)[C@H](O)[C@H]1O (stereo partly drawn),-47,nt,nt,nt
NC(=O)c1cc([N+](=O)[O-])cc([N+](=O)[O-])c1,nt,-3%,nt,-2%
Cc1c(S(=O)(=O)Nc2cccc(Cl)c2)c(=O)n(C)c(=O)n1C,1,-1%,?,7%
Oc1ccc(CCNc2ncnc3ccc(Cl)cc23)cc1,?,-3%,-1%,?
O=c1cc(CSc2ccc(Cl)cc2)nc(-c2ccccn2)[nH]1,-9,1%,nt,?
Cc1ccc(N/C(N)=N/c2nc(CSc3nnc(C)s3)cc(=O)[nH]2)c(C)c1,37,-3%,0%,3.5µM*
COc1cc(NS(=O)(=O)c2ccc3c(c2)oc(=O)n3C)cc(OC)c1OC,-12,-2%,6%,?
CN(CCc1ccccc1)C(=O)c1ccc(NC(=O)Cc2ccc([N+](=O)[O-])cc2)cc1,-12,4%,nt,?
COc1ccc([C@H]2CC(=O)C=C(/C=C/Cc3ccccc3)C2)cc1,-1,5%,nt,?
Cc1ccccc1OCCC(=O)Nc1ccc(S(=O)(=O)N(C)C2CCN(C)CC2)cc1,10,5%,nt,?
COC(=O)c1cc(=O)n(Cc2ccco2)c(=Nc2ccc(F)c(Cl)c2)s1,-23,-9%,-11%,10µM*
CC(C)n1c(O)c(C2c3cc(Cl)ccc3Oc3[nH]c(=O)n(C(C)C)c(=O)c32)c(=O)[nH]c1=O (stereo not drawn),18,1%,14µM*,2%
COC(=O)N1C(=O)[C@@](c2ccc(OC)cc2)(C(C)C)N1C(=O)OC,24,0%,0%,6.3µM*
